Source: PubChem
HCV inh: HCV inhibition; Huh7.5.1 HCVcc-Cre infection, luciferase reporter, 44 h; Potency, µM (top dose mostly 41.8 µM), hits mostly inhibitors; 3.4% of 340,000 active; active = well fitted inhibition curve with a large enough effect; inconclusive = small, poorly fitted or top-dose-only effect, or another doubt; inactive = no such curve, though single readings can be large or run the other way
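A cell-based infection assay in which seeded cells (1,000 per well) receive test compound after 4 h, are inoculated with HCVcc-Cre at approximately 0.5 moi, and are incubated 44 h before luminescence detection.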
FMDV antiviral: blocks foot and mouth disease virus; FMDV antiviral cell-based qHTS; Potency, µM (series often up to 57.9 µM), usual class: inhibitors; 1.2% of 410,000 active; AID 1159524; calls by dose curve; tested in HEK293T cells; note: read-out not given here; nearly all actives have a fitted effect of over 45% in size
SARS PLpro yeast: blocks SARS-CoV papain-like protease in a yeast assay; S. cerevisiae expressing SARS-CoV PLpro, growth rescue; Potency, µM (highest dose often 32.9 µM), actives largely listed as activators; 0.19% of 330,000 active; calls by dose curve; note: nearly all actives have a fitted effect of over 55% in size
HCMV antiviral: human cytomegalovirus inhibition; activity change, negative = inhibition, % at 57.5 µM; AID 1259415; HFF cells, HCMV-luciferase reporter, 72 h; hits give low values; 4.5% of 410,000 active; in the data active = activity change below about -60%; inconclusive = no clear call, values can overlap the other calls; inactive = above about -39%
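Compounds were evaluated in HFFs infected with an HCMV luciferase reporter virus (MOI 1 PFU/cell). Luciferase in lysates collected 72 h post infection served as the replication measure.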
LASV entry inh: Lassa virus entry inhibition; Potency, µM (doses to about 37.9 µM), usual class: inhibitors; Lassa virus pseudotype entry inhibition, cell reporter; AID 540256; 1.2% of 300,000 active; calls by dose curve; tested in HEK293 cells; note: nearly all actives have a fitted effect of over 50% in size
Marburg entry inh: Marburg virus entry inhibition; AID 540276; 1.8% of 300,000 active; Potency, µM (doses to about 37.8 µM), usual class: inhibitors; Marburg virus pseudotyped entry inhibition, cell reporter; calls by dose curve; tested in HEK293 cells
A number is an active result. A selection: hits, their analogues and other compounds. The true share with any hit is near 8%.

`CCn1c(=O)c2sccc2n2c(CCC(=O)Nc3ccc(C(C)C)cc3)nnc12` gave FMDV antiviral inactive, HCMV antiviral inactive, LASV entry inh inactive and Marburg entry inh inactive.
`CC1CN(CCC(=O)NC(c2cccnc2)C(F)(F)F)Cc2cc(Cl)ccc2O1` (centres undefined) gave FMDV antiviral inactive.
Screening COc1ccc(C(=O)Nn2c(SCC(=O)NC3CCCC3)nc3ccccc3c2=O)cc1 returned HCV inh inactive, FMDV antiviral 18µM, SARS PLpro yeast inactive, HCMV antiviral inactive, LASV entry inh inconclusive and Marburg entry inh inconclusive.
Screening COc1ccc(C(=O)Nc2ccc(C3(C#N)CCCC3)cc2)cc1 returned HCV inh 5.62µM, FMDV antiviral inactive, SARS PLpro yeast inactive, HCMV antiviral -75.3, LASV entry inh inconclusive and Marburg entry inh inactive.
For CCOc1cc(S(=O)(=O)NCc2ccccc2)c(OCC)cc1-n1cnnn1 the results were HCV inh inactive, FMDV antiviral inactive, HCMV antiviral inconclusive, LASV entry inh inactive and Marburg entry inh inactive.
`CCCCc1c(-c2ccccc2OC)ncn1CCc1ccc(Cl)cc1` gave FMDV antiviral inconclusive and HCMV antiviral inactive.
`CSc1ccc(CCNC(=O)Cn2c(C)c3cnn(-c4ccccc4)c(=O)c3c2C)cc1` gave FMDV antiviral inactive, HCMV antiviral inactive, LASV entry inh inactive and Marburg entry inh inconclusive.
Screening Cc1ccc(S(=O)(=O)CCC(=O)N2CCN(c3ccc([N+](=O)[O-])cc3)CC2)cc1 returned HCV inh 12.6µM, FMDV antiviral inconclusive, SARS PLpro yeast inactive and HCMV antiviral inactive.
`Cc1nc(C)n(CC(=O)NCC2Cc3cc(-c4ccsc4)cc(Cl)c3O2)n1` (centres undefined) gave FMDV antiviral inactive.
For COc1cc(C(=O)N2CCC(c3nc4ccccc4o3)CC2)cc(OC)c1OC the results were FMDV antiviral inactive, HCMV antiviral inactive, LASV entry inh inactive and Marburg entry inh inactive.
For Cn1c(=O)[nH]c(=O)c2c1nc(Br)n2CCCSc1nc2ccccc2o1 the results were HCV inh inconclusive, FMDV antiviral 22.4µM, SARS PLpro yeast inconclusive, HCMV antiviral -60.8, LASV entry inh inactive and Marburg entry inh 8.2µM.
CCN(CC(=O)Nc1ccc(NC(C)=O)cc1)C(=O)c1ccc(COc2ccc(C(C)(C)C)cc2)cc1 was read as HCV inh inconclusive, FMDV antiviral inactive and HCMV antiviral -62.
`COc1cc(C(=O)N(Cc2ccc(F)cc2)Cc2ccco2)cc(OC)c1OC` gave FMDV antiviral inactive, HCMV antiviral inactive, LASV entry inh inactive and Marburg entry inh inconclusive.
For Cc1cccc(C)c1OCCn1c(C2CC(=O)N(Cc3ccc(F)cc3)C2)nc2ccccc21 (centres undefined) the results were FMDV antiviral inconclusive, HCMV antiviral inactive, LASV entry inh inconclusive and Marburg entry inh inactive.
Screening CCS(=O)(=O)N1CCc2cc(C(=O)Nc3ccc(Br)cc3F)ccc21 returned FMDV antiviral inactive, HCMV antiviral inconclusive, LASV entry inh inconclusive and Marburg entry inh inconclusive.
Screening O=C(c1ccc(Cl)cc1)C1CCCN(Cc2cccc3cccnc23)C1 (centres undefined) returned HCV inh inconclusive, FMDV antiviral inactive, SARS PLpro yeast inactive, HCMV antiviral inactive, LASV entry inh inconclusive and Marburg entry inh inconclusive.
`Cc1ncc2c(c1CNC(=O)c1cncs1)CCN(C(=O)c1ccc(C(F)(F)F)cc1)C2` gave FMDV antiviral inactive.
For CCOc1ccc(NC(=O)Cn2c(=O)n(-c3ccc(C)cc3)c(=O)c3cc(OC)c(OC)cc32)cc1 the results were FMDV antiviral inactive, HCMV antiviral inactive, LASV entry inh inactive and Marburg entry inh inactive.
O=C(Nc1ccc2[nH]ccc2c1)c1ccccc1 was read as HCV inh inactive, FMDV antiviral inactive, SARS PLpro yeast inactive, HCMV antiviral inactive, LASV entry inh 2.82µM and Marburg entry inh 6.31µM.
For O=C(CCc1nc(-c2ccccc2F)no1)Nc1ccc(Oc2ccccc2)cc1 the results were HCV inh inconclusive, FMDV antiviral inconclusive, SARS PLpro yeast inactive, HCMV antiviral -63.7, LASV entry inh inconclusive and Marburg entry inh inactive.
Screening Cc1c(C(=O)OCC2CCCCC2)[nH]c2c1C(=O)CC(c1ccccc1Cl)C2 (centres undefined) returned FMDV antiviral inactive, HCMV antiviral inactive, LASV entry inh inactive and Marburg entry inh inactive.
CC(C)C[C@@H](CN1CCCC1CN1C(=S)NC[C@@H]1Cc1ccc(O)cc1)N1C[C@H](Cc2ccccc2)N(CC2CCCCCC2)C1=S (some centres undefined) was read as HCV inh inconclusive, FMDV antiviral inactive and HCMV antiviral inactive.
Screening O=C(NCCCN1CCCCCC1)c1ccc2c(c1)sc1nc(-c3ccccc3)cn12 returned FMDV antiviral inactive and LASV entry inh inactive.
`CN(C)S(=O)(=O)c1cc(NC(=O)COC(=O)Cc2cccc3ccccc23)ccc1Cl` gave HCV inh inactive, FMDV antiviral inconclusive, SARS PLpro yeast inactive, HCMV antiviral inactive, LASV entry inh inconclusive and Marburg entry inh inactive.
Screening CCCOc1ccc(C(=O)NNC(=S)NC(C)=O)cc1 returned HCV inh inconclusive, FMDV antiviral inactive, SARS PLpro yeast inactive, HCMV antiviral -93.7, LASV entry inh inconclusive and Marburg entry inh inconclusive.
For Cn1c(=O)c2c(nc(CN3CCN(c4ccc(F)cc4)CC3)n2Cc2ccccc2F)n(C)c1=O the results were HCV inh inconclusive, FMDV antiviral inactive, SARS PLpro yeast inactive, HCMV antiviral inactive, LASV entry inh inactive and Marburg entry inh 16µM.
For Cc1ccc(C(=O)c2cc(C)sc2NC(=O)CN2CCN(C(=O)c3ccco3)CC2)cc1 the results were HCV inh 13µM, FMDV antiviral inconclusive, SARS PLpro yeast inactive, HCMV antiviral inactive, LASV entry inh inconclusive and Marburg entry inh inconclusive.
For CCc1ccccc1NC(=O)Cn1nnc(-c2nc(-c3ccc(C)cc3)no2)c1N the results were FMDV antiviral inactive, HCMV antiviral inactive and LASV entry inh inactive.
CCOC(=O)C1CCC(CN(Cc2c(Cl)cccc2Cl)S(=O)(=O)c2ccc(F)cc2)CC1 (centres undefined) was read as FMDV antiviral inactive, HCMV antiviral inactive and LASV entry inh inconclusive.
For Cc1cc(-c2ccccc2)cc(-c2ccccc2)[n+]1C the results were HCV inh inactive, FMDV antiviral inactive, SARS PLpro yeast inactive, HCMV antiviral inconclusive, LASV entry inh inconclusive and Marburg entry inh inconclusive.
`COc1cc(/C=C2\SC(c3ccc(C)cc3)=NC2=O)cc(OC)c1O` gave HCV inh inactive, FMDV antiviral inactive, SARS PLpro yeast inactive, HCMV antiviral -75.3, LASV entry inh inactive and Marburg entry inh inactive.
O=C(Nc1ccc(S(=O)(=O)NCC2CCCO2)cc1)c1ccc(Cl)cc1[N+](=O)[O-] (centres undefined) was read as HCV inh 25µM, FMDV antiviral inactive, SARS PLpro yeast inactive, HCMV antiviral inactive, LASV entry inh inactive and Marburg entry inh inconclusive.
